Measurements from the supplement of paper PMC11732987, “Enantioselective OTUD7B fragment discovery through chemoproteomics screening and high-throughput optimisation” (Communications Chemistry, 2025).

Key:
Experiment in all cases: log2 ratio of Biotin-Ahx-Ub-VS probe labelling (fragment/DMSO); higher = less target engagement (more negative = stronger competition), active = hit call of the paper (q ≤ 0.05, log2 ratio ≤ -1)
Settings in all cases: compound concentration: 200 uM; treatment time: 3 h
[1] = biological target: T1, USP42 (UniProt Q9H9J4)
T1 sequence (whole entry): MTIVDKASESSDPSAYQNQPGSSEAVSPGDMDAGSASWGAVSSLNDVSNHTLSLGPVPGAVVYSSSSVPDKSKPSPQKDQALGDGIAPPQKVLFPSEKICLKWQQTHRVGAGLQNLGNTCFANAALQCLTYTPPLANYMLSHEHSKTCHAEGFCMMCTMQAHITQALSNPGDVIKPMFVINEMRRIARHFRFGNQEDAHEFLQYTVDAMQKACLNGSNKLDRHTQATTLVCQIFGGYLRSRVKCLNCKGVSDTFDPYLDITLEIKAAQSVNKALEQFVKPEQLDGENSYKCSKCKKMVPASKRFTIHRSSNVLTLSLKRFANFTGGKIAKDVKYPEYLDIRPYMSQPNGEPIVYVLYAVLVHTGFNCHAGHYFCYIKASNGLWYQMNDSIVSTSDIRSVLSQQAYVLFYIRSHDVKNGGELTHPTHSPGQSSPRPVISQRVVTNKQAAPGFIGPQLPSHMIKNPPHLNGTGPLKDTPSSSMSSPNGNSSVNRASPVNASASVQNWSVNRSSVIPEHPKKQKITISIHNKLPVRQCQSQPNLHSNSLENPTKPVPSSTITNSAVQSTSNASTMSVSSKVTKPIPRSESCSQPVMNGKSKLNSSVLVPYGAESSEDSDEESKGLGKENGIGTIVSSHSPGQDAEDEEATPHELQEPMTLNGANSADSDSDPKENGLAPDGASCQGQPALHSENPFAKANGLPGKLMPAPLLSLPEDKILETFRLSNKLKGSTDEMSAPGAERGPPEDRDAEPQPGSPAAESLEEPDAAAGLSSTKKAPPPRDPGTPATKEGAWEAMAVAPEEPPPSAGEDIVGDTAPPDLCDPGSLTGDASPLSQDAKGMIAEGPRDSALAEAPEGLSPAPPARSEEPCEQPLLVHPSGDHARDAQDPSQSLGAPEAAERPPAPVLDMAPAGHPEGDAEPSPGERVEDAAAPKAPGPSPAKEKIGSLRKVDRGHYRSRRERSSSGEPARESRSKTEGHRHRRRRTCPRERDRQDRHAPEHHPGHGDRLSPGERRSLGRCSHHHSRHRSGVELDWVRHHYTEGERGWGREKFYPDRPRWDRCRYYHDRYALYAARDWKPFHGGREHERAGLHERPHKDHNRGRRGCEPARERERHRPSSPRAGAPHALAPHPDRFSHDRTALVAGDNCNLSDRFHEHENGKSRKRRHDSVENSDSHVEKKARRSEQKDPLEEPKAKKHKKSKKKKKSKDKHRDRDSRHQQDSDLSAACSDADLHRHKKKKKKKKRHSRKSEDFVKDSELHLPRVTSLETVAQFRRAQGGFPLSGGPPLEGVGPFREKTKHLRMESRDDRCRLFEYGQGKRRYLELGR
How it was run: (§1)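 HEK293T lysate (495 µg per sample, in Tris/CHAPS/IGEPAL buffer with protease inhibitors) was exposed in triplicate for 3 h to fragment at 200 µM or to vehicle, then to Biotin-Ahx-Ub-VS at 0.5 µM final for 1 h. Labelled DUBs were enriched on NeutrAvidin, digested with LysC and trypsin, and analysed by diaPASEF LC-MS/MS. Spectronaut label-free quantities were normalised to the global median, and values are average log2 ratios of fragment over vehicle from an unpaired t-test. Only proteins with ≥2 unique peptides were used.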

[2] = biological target: USP46 (UniProt P62068)
How it was run: as §1

[3] = biological target: T2, USP47 (UniProt Q96K76)
T2 sequence (whole entry): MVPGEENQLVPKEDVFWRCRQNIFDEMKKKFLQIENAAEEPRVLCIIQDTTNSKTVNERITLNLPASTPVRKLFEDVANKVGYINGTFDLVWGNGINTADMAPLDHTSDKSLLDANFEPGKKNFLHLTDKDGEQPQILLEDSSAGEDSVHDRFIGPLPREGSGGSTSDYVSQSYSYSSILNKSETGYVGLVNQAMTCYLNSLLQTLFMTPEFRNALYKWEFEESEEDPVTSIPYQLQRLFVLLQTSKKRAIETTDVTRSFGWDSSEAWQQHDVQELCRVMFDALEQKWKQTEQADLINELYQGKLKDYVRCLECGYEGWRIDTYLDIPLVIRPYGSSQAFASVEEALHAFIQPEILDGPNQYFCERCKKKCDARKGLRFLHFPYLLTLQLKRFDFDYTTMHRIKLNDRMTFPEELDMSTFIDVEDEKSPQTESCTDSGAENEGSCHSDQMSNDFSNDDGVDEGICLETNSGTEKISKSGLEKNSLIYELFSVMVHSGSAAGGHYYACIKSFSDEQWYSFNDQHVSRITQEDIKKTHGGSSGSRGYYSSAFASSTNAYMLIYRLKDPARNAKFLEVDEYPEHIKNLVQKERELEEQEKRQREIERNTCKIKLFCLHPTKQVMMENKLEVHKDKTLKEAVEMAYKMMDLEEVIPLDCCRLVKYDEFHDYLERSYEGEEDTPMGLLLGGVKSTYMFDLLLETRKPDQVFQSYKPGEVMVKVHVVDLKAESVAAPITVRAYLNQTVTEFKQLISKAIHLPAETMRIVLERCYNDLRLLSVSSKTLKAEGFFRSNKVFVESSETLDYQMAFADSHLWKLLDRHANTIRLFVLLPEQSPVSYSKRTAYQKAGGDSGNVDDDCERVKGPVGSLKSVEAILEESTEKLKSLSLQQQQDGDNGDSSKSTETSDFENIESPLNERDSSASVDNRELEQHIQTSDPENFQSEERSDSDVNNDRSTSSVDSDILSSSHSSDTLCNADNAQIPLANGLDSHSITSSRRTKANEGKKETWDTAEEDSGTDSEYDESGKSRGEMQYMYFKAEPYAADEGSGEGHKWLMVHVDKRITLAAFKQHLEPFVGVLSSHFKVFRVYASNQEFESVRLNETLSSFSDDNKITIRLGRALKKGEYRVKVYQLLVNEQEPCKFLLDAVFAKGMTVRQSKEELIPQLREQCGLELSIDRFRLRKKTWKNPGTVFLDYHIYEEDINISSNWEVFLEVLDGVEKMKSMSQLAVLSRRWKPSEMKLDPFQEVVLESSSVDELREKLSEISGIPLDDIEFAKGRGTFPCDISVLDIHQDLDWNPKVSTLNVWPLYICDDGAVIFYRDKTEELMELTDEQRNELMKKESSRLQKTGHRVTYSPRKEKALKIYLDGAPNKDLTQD
How it was run: as §1

[4] = biological target: T3, USP48 (UniProt Q86UV5)
T3 sequence (whole entry): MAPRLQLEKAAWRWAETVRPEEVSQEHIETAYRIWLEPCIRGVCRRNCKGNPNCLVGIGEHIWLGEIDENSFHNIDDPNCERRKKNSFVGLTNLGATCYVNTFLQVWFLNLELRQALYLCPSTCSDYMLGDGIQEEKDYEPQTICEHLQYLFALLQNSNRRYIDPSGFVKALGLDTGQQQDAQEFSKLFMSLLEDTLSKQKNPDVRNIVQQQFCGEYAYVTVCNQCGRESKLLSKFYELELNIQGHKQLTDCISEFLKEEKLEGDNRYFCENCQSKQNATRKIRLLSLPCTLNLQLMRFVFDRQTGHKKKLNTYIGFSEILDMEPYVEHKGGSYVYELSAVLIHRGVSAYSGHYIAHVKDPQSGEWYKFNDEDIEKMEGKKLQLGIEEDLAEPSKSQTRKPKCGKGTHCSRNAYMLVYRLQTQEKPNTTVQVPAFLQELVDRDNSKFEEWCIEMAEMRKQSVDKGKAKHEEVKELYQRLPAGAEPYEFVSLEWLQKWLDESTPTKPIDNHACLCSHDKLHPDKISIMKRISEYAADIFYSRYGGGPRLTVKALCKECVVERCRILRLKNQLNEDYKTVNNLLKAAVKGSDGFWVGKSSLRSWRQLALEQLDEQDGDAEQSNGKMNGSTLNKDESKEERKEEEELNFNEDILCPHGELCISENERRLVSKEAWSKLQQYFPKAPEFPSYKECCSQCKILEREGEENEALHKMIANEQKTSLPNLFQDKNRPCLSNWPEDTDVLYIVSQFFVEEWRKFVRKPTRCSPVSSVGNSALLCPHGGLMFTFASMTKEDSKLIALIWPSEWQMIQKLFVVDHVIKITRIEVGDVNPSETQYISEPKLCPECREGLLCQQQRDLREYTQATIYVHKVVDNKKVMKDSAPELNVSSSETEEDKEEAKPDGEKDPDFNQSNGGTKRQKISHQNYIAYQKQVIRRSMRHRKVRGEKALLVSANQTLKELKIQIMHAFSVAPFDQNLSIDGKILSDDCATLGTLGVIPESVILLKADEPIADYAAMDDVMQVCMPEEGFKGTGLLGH
How it was run: as §1

[5] = biological target: T4, USP5 (UniProt P45974)
T4 sequence (whole entry): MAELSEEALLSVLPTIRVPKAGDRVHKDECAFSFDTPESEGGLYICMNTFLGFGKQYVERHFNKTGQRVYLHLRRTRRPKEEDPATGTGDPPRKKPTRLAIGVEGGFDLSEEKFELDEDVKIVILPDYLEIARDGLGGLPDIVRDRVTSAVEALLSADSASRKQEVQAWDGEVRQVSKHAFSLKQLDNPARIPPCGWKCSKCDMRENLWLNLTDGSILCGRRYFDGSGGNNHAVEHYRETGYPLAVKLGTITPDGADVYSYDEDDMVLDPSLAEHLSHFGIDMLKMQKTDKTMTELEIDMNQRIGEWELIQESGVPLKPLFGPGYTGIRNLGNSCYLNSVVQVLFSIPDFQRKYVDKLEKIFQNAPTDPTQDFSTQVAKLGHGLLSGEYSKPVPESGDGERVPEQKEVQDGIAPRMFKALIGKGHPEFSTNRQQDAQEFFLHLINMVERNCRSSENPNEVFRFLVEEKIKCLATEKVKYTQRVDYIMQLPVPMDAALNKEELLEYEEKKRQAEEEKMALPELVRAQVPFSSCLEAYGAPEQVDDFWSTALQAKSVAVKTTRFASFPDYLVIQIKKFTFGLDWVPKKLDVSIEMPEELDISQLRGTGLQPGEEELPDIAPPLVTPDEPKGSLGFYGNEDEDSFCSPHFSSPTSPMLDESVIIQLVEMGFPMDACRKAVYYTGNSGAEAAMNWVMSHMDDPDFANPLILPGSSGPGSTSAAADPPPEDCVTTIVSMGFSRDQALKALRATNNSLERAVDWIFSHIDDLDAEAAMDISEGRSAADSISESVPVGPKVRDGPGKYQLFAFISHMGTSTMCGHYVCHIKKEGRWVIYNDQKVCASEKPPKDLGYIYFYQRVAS
How it was run: as §1

[6] = biological target: USP54 (UniProt Q70EL1)
How it was run: as §1

[7] = biological target: USP7 (UniProt Q93009)
How it was run: as §1

[8] = biological target: T5, USP8 (UniProt P40818)
T5 sequence (whole entry): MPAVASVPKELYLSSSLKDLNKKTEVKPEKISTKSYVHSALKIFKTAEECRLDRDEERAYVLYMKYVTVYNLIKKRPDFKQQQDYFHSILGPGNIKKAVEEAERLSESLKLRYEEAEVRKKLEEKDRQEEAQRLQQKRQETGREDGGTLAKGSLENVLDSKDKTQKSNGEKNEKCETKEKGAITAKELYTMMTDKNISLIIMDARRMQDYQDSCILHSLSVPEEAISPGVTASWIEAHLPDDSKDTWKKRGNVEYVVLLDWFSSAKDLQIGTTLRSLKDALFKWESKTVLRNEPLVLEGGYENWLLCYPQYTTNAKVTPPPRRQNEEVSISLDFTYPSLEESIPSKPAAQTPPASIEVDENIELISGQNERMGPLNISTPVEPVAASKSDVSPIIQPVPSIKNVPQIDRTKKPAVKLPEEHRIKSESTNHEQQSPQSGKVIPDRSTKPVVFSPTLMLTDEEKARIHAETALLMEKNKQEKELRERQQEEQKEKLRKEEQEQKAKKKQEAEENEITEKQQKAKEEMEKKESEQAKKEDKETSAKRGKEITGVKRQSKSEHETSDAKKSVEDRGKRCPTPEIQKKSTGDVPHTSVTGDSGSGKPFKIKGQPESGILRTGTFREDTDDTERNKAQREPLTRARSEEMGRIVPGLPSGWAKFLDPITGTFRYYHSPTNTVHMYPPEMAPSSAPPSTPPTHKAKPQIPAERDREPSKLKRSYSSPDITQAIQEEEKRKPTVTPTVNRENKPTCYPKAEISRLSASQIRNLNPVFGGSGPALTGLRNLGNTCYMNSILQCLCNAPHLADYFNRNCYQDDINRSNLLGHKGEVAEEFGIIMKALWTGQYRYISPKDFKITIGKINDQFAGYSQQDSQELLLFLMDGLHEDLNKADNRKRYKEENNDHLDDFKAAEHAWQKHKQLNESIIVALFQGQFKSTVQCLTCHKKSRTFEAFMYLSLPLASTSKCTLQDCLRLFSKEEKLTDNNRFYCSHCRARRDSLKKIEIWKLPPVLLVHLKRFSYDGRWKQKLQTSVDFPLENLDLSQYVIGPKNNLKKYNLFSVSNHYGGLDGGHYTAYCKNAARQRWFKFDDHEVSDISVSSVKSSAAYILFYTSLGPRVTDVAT
How it was run: as §1

Measured: log2 ratio of Biotin-Ahx-Ub-VS probe labelling

Sequence of USP7 (Q93009 whole entry, looked up): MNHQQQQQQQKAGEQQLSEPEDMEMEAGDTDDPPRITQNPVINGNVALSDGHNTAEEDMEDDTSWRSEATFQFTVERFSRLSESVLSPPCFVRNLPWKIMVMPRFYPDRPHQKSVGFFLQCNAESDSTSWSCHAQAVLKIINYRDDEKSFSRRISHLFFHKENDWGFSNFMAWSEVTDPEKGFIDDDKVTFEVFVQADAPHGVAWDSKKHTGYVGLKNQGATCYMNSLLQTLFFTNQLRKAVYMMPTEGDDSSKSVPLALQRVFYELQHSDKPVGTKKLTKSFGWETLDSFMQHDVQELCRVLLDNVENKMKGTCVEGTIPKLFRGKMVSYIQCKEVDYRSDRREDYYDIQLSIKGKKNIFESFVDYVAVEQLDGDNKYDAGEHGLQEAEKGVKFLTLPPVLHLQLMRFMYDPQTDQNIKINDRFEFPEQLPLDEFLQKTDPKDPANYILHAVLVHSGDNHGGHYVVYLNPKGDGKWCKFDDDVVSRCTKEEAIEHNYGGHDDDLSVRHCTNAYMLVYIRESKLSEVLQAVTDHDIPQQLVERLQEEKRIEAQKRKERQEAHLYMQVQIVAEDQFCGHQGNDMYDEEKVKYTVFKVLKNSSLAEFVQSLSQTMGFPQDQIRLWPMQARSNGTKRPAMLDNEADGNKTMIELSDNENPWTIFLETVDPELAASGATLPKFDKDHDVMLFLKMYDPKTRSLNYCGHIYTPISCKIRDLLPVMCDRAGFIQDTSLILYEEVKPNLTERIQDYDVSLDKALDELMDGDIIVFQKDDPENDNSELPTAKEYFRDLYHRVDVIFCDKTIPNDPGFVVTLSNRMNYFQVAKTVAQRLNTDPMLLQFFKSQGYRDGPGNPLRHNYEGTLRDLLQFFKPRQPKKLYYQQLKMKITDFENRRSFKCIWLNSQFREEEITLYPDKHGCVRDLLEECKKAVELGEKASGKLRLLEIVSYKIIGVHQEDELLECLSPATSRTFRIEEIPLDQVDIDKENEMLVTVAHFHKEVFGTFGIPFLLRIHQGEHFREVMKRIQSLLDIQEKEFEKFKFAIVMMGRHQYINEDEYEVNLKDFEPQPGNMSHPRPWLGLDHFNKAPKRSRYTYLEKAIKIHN
Sequence of USP54 (Q70EL1 whole entry): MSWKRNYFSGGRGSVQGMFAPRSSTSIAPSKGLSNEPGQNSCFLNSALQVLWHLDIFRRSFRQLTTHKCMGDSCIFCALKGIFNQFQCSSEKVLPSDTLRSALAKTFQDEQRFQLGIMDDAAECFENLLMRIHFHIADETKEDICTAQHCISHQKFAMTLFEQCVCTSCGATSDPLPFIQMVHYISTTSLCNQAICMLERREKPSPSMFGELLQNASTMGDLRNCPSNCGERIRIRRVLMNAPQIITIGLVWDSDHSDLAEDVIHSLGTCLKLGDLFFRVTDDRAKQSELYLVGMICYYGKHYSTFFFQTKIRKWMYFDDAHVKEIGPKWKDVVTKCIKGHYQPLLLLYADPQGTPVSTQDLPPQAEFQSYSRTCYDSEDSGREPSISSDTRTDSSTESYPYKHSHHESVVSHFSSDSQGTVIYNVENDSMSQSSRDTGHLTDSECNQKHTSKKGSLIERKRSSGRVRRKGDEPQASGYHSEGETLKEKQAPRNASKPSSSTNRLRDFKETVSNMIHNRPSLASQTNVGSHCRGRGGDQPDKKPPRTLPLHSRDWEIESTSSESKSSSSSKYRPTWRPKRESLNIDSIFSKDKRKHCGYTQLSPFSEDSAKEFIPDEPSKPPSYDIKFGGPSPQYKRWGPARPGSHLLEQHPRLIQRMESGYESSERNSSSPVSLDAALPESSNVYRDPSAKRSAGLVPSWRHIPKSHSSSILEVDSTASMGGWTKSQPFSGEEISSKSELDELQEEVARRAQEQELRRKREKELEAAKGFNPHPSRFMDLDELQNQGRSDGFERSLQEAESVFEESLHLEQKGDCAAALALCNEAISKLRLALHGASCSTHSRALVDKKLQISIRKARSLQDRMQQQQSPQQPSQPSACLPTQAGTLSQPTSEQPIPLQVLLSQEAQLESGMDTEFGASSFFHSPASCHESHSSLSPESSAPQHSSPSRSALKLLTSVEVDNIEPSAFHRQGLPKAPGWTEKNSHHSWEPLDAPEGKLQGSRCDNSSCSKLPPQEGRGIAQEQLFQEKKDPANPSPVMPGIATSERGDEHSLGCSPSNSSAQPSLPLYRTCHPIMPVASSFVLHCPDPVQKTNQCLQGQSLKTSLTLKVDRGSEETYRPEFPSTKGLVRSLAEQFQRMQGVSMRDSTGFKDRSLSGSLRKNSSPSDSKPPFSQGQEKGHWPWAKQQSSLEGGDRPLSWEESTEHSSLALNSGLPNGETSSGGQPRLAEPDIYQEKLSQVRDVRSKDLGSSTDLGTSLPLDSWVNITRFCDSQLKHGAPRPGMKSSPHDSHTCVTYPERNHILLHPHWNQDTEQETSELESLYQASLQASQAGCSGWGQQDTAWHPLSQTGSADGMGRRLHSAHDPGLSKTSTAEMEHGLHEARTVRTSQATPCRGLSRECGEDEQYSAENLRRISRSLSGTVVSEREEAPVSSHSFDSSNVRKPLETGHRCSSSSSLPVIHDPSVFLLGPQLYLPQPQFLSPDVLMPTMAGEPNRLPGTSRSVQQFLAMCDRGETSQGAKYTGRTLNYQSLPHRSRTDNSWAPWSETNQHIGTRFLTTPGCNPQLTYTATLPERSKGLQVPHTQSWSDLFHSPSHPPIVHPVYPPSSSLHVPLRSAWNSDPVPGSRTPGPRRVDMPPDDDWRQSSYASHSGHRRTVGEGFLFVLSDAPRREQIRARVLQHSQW
Sequence of USP46 (P62068 whole entry): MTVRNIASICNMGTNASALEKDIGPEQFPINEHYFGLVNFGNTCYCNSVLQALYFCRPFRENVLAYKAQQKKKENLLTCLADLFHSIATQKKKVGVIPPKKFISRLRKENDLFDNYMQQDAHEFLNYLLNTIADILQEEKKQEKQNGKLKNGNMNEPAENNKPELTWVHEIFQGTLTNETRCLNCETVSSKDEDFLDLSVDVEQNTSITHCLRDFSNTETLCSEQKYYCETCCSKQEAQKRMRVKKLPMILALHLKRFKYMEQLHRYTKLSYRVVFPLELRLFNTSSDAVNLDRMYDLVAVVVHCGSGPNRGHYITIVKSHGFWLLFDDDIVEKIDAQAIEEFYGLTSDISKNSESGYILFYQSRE

O=C(CCl)N1CCCC1c1ccsc1 (stereo not drawn)
inactive: [1] -0.371 | [2] -0.105 | [3] -0.389 | [4] -0.959 | [5] 0.45 | [6] 0.559 | [7] -0.795 | [8] -0.441
